Counter-ions that a name gives are not always drawn. ± gives the standard deviation.
Key:
[1] = test system: Jurkat; assay: mean cell size (FSC-A) relative to DMSO control (fraction of control); higher = larger cells; conditions: 48 h
Outline: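 Jurkat cells at 600 cells/µl were incubated for 1 h and then treated for 48h with the Enzo Screen-Well FDA Approved Drug Library v2.0 at 25µM, with DMSO at 0.9% (v/v) final. Compounds that reduced counts below 20% of controls were retested in 10-fold dilutions down to 25nM. Cell count and mean cell size, taken as forward scatter area, were measured by flow cytometry relative to solvent-only controls. Each plate carried 6-12 controls, and values are means of 3 biological replicates.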

[2] = test system: Jurkat; assay: cell count relative to DMSO control (fraction of control); higher = more cells (less growth inhibition); conditions: 48 h

Structure (SMILES) | mean cell size [1] | cell count [2]
Cc1onc(-c2ccccc2)c1C(=O)N[C@@H]1C(=O)N2[C@@H]1SC(C)(C)[C@@H]2C(=O)O [Oxacillin·Na] (concentration: 25 µM) | 0.9367 ± 0.005 | 0.975 ± 0.1
COC(=O)C1=C(C)NC(C)=C(C(=O)OCC(C)C)C1c1ccccc1[N+](=O)[O-] (stereo unspecified) [Nisoldipine] (concentration: 25 µM) | 1.09 ± 0.047 | 0.342 ± 0.015
CCc1nc(N)nc(N)c1-c1ccc(Cl)cc1 [Pyrimethamine] (concentration: 25 µM) | 0.959 ± 0.018 | 0.2 ± 0.033
CCN1CC(CCN2CCOCC2)C(c2ccccc2)(c2ccccc2)C1=O (stereo unspecified) [Doxapram·HCl] (concentration: 25 µM) | 0.928 ± 0.013 | 1.01 ± 0.015
C[C@H](Cn1cnc2c(N)ncnc21)OCP(=O)(O)O [Tenofovir] (concentration: 2.5 µM) | 0.997 ± 0.14 | 0.894 ± 0.016
CC1(C)O[C@@H]2[C@@H](CO[C@@]3(COS(N)(=O)=O)OC(C)(C)O[C@@H]23)O1 [Topiramate] (concentration: 25 µM) | 0.969 ± 0.024 | 1.14 ± 0.14
COc1cccc2c1C(=O)c1c(O)c3c(c(O)c1C2=O)C[C@@](O)(C(=O)CO)C[C@@H]3O[C@H]1C[C@H](N)[C@@H](O)[C@H](C)O1 [Epirubicin·HCl] (concentration: 250 nM) | 1.42 ± 0.022 | 0.206 ± 0.052
CCCC(=O)O[C@]1(C(=O)COC(C)=O)CC[C@H]2[C@@H]3C[C@H](F)C4=CC(=O)C=C[C@]4(C)[C@@]3(F)[C@@H](O)C[C@@]21C [Difluprednate] (concentration: 25 µM) | 0.935 ± 0.037 | 0.605 ± 0.14
CC[C@H](C)C(=O)O[C@H]1C[C@H](O)C=C2C=C[C@H](C)[C@H](CC[C@@H](O)C[C@@H](O)CC(=O)O)[C@H]21 [Pravastatin·Na] (concentration: 25 µM) | 1.07 ± 0.028 | 0.771 ± 0.15
CC(C)(C)NC[C@H](O)COc1nsnc1N1CCOCC1 [(S)-Timolol Maleate] (concentration: 25 µM) | 0.963 ± 0.034 | 0.967 ± 0.15
C[C@@](Cc1ccc(O)c(O)c1)(NN)C(=O)O [Carbidopa] (concentration: 25 µM) | 0.939 ± 0.027 | 0.439 ± 0.09
N=C(N)NC(=O)c1nc(Cl)c(N)nc1N [Amiloride·HCl·2H2O] (concentration: 25 µM) | 0.945 ± 0.055 | 0.504 ± 0.045
CC(C)(S)[C@@H](N)C(=O)O [Penicillamine (D-Penicillamine)] (concentration: 25 µM) | 0.954 ± 0.042 | 0.796 ± 0.074
CCCCCCCCc1ccc(CCC(N)(CO)CO)cc1 [Fingolimod] (concentration: 25 µM) | 1.03 ± 0.035 | 0.953 ± 0.12
C[C@]12CCC(=O)C=C1CC[C@@H]1[C@@H]2[C@@H](O)C[C@@]2(C)[C@H]1CC[C@]2(O)C(=O)CO [Hydrocortisone] (concentration: 25 µM) | 0.9165 ± 0.0081 | 0.72 ± 0.092
C[N+](C)(C)CC(=O)O [Betaine] (concentration: 25 µM) | 0.945 ± 0.047 | 0.449 ± 0.066
CNNCc1ccc(C(=O)NC(C)C)cc1 [Procarbazine·HCl] (concentration: 25 µM) | 1.01 ± 0.053 | 0.822 ± 0.1
CCCNCC(O)COc1ccccc1C(=O)CCc1ccccc1 (stereo unspecified) [Propafenone·HCl] (concentration: 25 µM) | 1.06 ± 0.02 | 0.605 ± 0.13
C#C[C@]1(O)CC[C@H]2[C@@H]3CCC4=CC(=O)CC[C@@H]4[C@H]3C(=C)C[C@@]21CC [Etonogestrel] (concentration: 25 µM) | 0.997 ± 0.025 | 0.557 ± 0.013
O=C1CN(/N=C/c2ccc([N+](=O)[O-])o2)C(=O)N1 [Nitrofurantoin] (concentration: 2.5 µM) | 0.955 ± 0.019 | 0.66 ± 0.029
NC(=O)OCC(COC(N)=O)c1ccccc1 [Felbamate] (concentration: 25 µM) | 1.02 ± 0.053 | 0.755 ± 0.16
CN(C)CCOC(c1ccccc1)c1ccccc1 [Diphenhydramine·HCl] (concentration: 25 µM) | 0.967 ± 0.017 | 0.987 ± 0.042
CO/N=C(\C(=O)N[C@@H]1C(=O)N2C(C(=O)O)=CCS[C@H]12)c1csc(N)n1 [Ceftizoxim·Na] (concentration: 25 µM) | 0.95 ± 0.016 | 1.09 ± 0.073
Cc1cc(C)cc(OCC2CNC(=O)O2)c1 (stereo unspecified) [Metaxalone] (concentration: 25 µM) | 0.998 ± 0.054 | 0.853 ± 0.17
C[C@@H]1[C@H](O)[C@@H](C)/C=C/C=C/C=C/C=C/C=C/C=C/C=C/[C@H](O[C@@H]2O[C@H](C)[C@@H](O)[C@H](N)[C@@H]2O)C[C@@H]2O[C@](O)(C[C@@H](O)C[C@@H](O)[C@H](O)CC[C@@H](O)C[C@@H](O)CC(=O)O[C@H]1C)C[C@H](O)[C@H]2C(=O)O [Amphotericin B] (concentration: 25 µM) | 1.016 ± 0.0092 | 0.27 ± 0.024
CC(=O)Nc1nnc(S(N)(=O)=O)s1 [Acetazolamide] (concentration: 25 µM) | 1.04 ± 0.061 | 0.755 ± 0.054
O=C1CCCC(=O)C1C(=O)c1ccc(C(F)(F)F)cc1[N+](=O)[O-] [Nitisinone] (concentration: 25 µM) | 0.938 ± 0.017 | 0.936 ± 0.1

Structure (SMILES) | mean cell size [1] | cell count [2]
COc1c(C)c2c(c(O)c1C/C=C(\C)CCC(=O)OCCN1CCOCC1)C(=O)OC2 [Mycophenolate Mofetil] (concentration: 25 µM) | 0.892 ± 0.0081 | 0.203 ± 0.039
CNCCCC12CCC(c3ccccc31)c1ccccc12 [Maprotiline·HCl] (concentration: 2.5 µM) | 0.991 ± 0.018 | 0.788 ± 0.053
Nc1ccn([C@@H]2O[C@H](CO)[C@@H](O)C2(F)F)c(=O)n1 [Gemcitabine·HCl] (concentration: 25 nM) | 1.12 ± 0.024 | 0.427 ± 0.09
C[C@@H]1C[C@H]2[C@@H]3CCC4=CC(=O)C=C[C@]4(C)[C@@]3(F)[C@@H](O)C[C@]2(C)[C@@]1(O)C(=O)CO [Dexamethasone] (concentration: 25 µM) | 0.917 ± 0.019 | 0.819 ± 0.11
CCC[C@@H]1C[C@@H](C(=O)N[C@@H]([C@H]2O[C@H](SC)[C@H](O)[C@@H](O)[C@H]2O)[C@H](C)Cl)N(C)C1 [Clindamycin·HCl] (concentration: 25 µM) | 1.07 ± 0.062 | 0.805 ± 0.14
NC(=O)N1c2ccccc2CC(=O)c2ccccc21 [Oxcarbazepine] (concentration: 25 µM) | 0.952 ± 0.015 | 0.772 ± 0.15
CN(C)CCc1c[nH]c2ccc(C[C@H]3COC(=O)N3)cc12 [Zolmitriptan] (concentration: 25 µM) | 0.996 ± 0.017 | 0.419 ± 0.11
CCCCc1oc2ccccc2c1C(=O)c1cc(I)c(OCCN(CC)CC)c(I)c1 [Amiodarone·HCl] (concentration: 2.5 µM) | 1.05 ± 0.018 | 0.616 ± 0.12
CC(C)C(=O)OCC(=O)[C@@]12O[C@H](C3CCCCC3)O[C@@H]1C[C@H]1[C@@H]3CCC4=CC(=O)C=C[C@]4(C)[C@H]3[C@@H](O)C[C@@]12C [Ciclesonide] (concentration: 2.5 µM) | 0.9714 ± 0.0087 | 0.838 ± 0.08
Nc1ccn([C@@H]2CS[C@H](CO)O2)c(=O)n1 [Lamivudine] (concentration: 25 µM) | 0.995 ± 0.046 | 0.624 ± 0.13
O=C(C1CCCCC1)N1CC(=O)N2CCc3ccccc3C2C1 (stereo unspecified) [Praziquantel] (concentration: 25 µM) | 0.996 ± 0.028 | 0.781 ± 0.048
CCN(CC)CCNC(=O)c1ccc(N)cc1 [Procainamide·HCl] (concentration: 25 µM) | 1.03 ± 0.025 | 0.935 ± 0.17
CN(C)CC(c1ccc(O)cc1)C1(O)CCCCC1 (stereo unspecified) [Desvenlafaxine Succinate Hydrate] (concentration: 25 µM) | 0.993 ± 0.027 | 0.64 ± 0.09
CCCC1O[C@@H]2C[C@H]3[C@@H]4CCC5=CC(=O)C=C[C@]5(C)[C@H]4[C@@H](O)C[C@]3(C)[C@]2(C(=O)CO)O1 (stereo partly specified) [Budesonide] (concentration: 25 µM) | 0.945 ± 0.037 | 0.799 ± 0.046
NS(=O)(=O)c1cc2c(cc1C(F)(F)F)NCNS2(=O)=O [Hydroflumethiazide] (concentration: 25 µM) | 0.944 ± 0.048 | 0.681 ± 0.17
CC(=O)NS(=O)(=O)c1ccc(N)cc1 [Sulfacetamide·Na] (concentration: 25 µM) | 0.951 ± 0.038 | 0.78 ± 0.07
CC(C)NCC(O)COc1ccc(CC(N)=O)cc1 (racemic) [(±)-Atenolol] (concentration: 25 µM) | 0.836 ± 0.018 | 1.14 ± 0.087
CCn1cc(C(=O)O)c(=O)c2cc(F)c(N3CCNCC3)cc21 [Norfloxacin] (concentration: 25 µM) | 0.9213 ± 0.0047 | 0.982 ± 0.014
CCc1cccc2c3c([nH]c12)C(CC)(CC(=O)O)OCC3 (stereo unspecified) [Etodolac] (concentration: 25 µM) | 1.08 ± 0.042 | 0.947 ± 0.018
Clc1ccc(C(Cn2ccnc2)OCc2csc3c(Cl)cccc23)c(Cl)c1 (stereo unspecified) [Sertaconazole] (concentration: 25 µM) | 1.04 ± 0.05 | 0.801 ± 0.11
CC1=C(/C=C/C(C)=C\C=C\C(C)=C\C(=O)O)C(C)(C)CCC1 [Alitretinoin] (concentration: 25 µM) | 0.927 ± 0.025 | 0.555 ± 0.18
CCCCC1=NC2(CCCC2)C(=O)N1Cc1ccc(-c2ccccc2-c2nnn[nH]2)cc1 [Irbesartan] (concentration: 25 µM) | 0.959 ± 0.06 | 0.401 ± 0.013
CO[C@@]12[C@H](COC(N)=O)C3=C(C(=O)C(C)=C(N)C3=O)N1C[C@@H]1N[C@@H]12 [Mitomycin C] (concentration: 2.5 µM) | 1.22 ± 0.059 | 0.257 ± 0.048
Nc1nc(=O)[nH]cc1F [Flucytosine] (concentration: 25 µM) | 0.997 ± 0.035 | 0.919 ± 0.025
Fc1ccc([C@@H]2CCNC[C@H]2COc2ccc3c(c2)OCO3)cc1 [Paroxetine·HCl] (concentration: 2.5 µM) | 1.01 ± 0.059 | 0.24 ± 0.057
CO[C@H]1C[C@@H]2CC[C@@H](C)[C@@](O)(O2)C(=O)C(=O)N2CCCC[C@H]2C(=O)O[C@H]([C@H](C)C[C@@H]2CC[C@@H](O)[C@H](OC)C2)CC(=O)[C@H](C)/C=C(\C)[C@@H](O)[C@@H](OC)C(=O)[C@H](C)C[C@H](C)/C=C/C=C/C=C/1C [Sirolimus (Rapamycin)] (concentration: 2.5 µM) | 0.7581 ± 0.0033 | 0.626 ± 0.074
